Source: ChEMBL document CHEMBL3988442, “University of Dundee, Small-Polar-MMV Screening Library” (2021)
Out of some 53,000 compounds screened, about 900 (1.7%) showed an effect of 50% or more. The entries come from a sample that favours strong results as a whole.

system: Mycobacterium tuberculosis; assay: Cornell - Phenotypic assay to identify agents that inhibit growth of Mycobacterium tuberculosis; assay type: functional; parameters: scale not given: direction of the effect not stated beside the values; conditions: 10 mM as filed; unlikely as a test dose

SMILES	Percent Effect
c1cnc(N2CCOCC3(CCCN(c4nncs4)C3)C2)cn1 (centres undefined)	-8.424%
COc1cc(Oc2ccc(C#N)cn2)ccc1CN1CCCC1	27.7%
COCC1CCN(C(=O)c2cn(Cc3ccccc3C(F)(F)F)nn2)C1 (centres undefined)	62.81%
Cn1c2ccccc2c2ncn(CCCN3CCOCC3)c(=O)c21	-22.77%
Cn1ncc2c(NCCOCc3ccccc3)nc(C3CCCC3)nc21	58.05%
Cc1cc(-c2ccccc2)nc(C2CCCN2S(C)(=O)=O)n1 (centres undefined)	-11.27%
Cc1nc(CCN2CCC(Oc3ccccc3F)CC2)c(C)s1	4.042%
CN(C)c1nccc(N2CCO[C@H]3CN(Cc4ccsc4)C[C@H]32)n1.O=C(O)C(F)(F)F	57.1%
O=c1n(Cc2ccc(F)cc2)nc2ncccn12	-16.62%
Cc1nc(N2CCOCC2)nc2c1CCN(Cc1ccsc1)CC2.O=C(O)C(F)(F)F	27.7%
Cc1c[nH]c(C2COCCN2C(=O)c2ccc(=O)[nH]n2)n1 (centres undefined)	0.9699%
N#Cc1cccnc1OC1CCN(C(=O)c2cc(C3CC3)on2)CC1	39.39%
CNc1nc2c(s1)C(c1c(F)cccc1Cl)CC(=O)N2 (centres undefined)	108%
CN(CCCc1cnn(C)c1)Cc1cc2n(n1)CCCNC2	18.02%
O=C(O)CC(O)(CC(=O)O)C(=O)O.O[C@@]1(c2ccccn2)CC[C@H]2CN(Cc3cccc(Cl)c3Cl)C[C@H]21	3.215%
CN1CCOC(CNCc2cnc(C(C)(C)C)s2)C1 (centres undefined)	18.35%
CNc1cc(CCNS(=O)(=O)c2ccccc2)nc(-c2ccccn2)n1	45.23%
Cc1cc(CN2CCN(C(C)c3nc(C(C)C)no3)CC2)no1 (centres undefined)	-1.591%
CC(C)Oc1cccc(-c2nc3c([nH]2)CCCNC3=O)c1	-4.933%
Cn1nc2c(cc1=O)CN(CCc1nc3ccccc3c(=O)[nH]1)CC2	8.475%
O=S(=O)(Nc1ccc(N2CCOCC2)cn1)c1cccc(F)c1	37.01%
Cc1ocnc1CNC(=O)Nc1ccc(N2CCOC(C)C2)cc1 (centres undefined)	104%
COc1ccc(Oc2cncc(C3CCCN3C(C)=O)n2)cc1 (centres undefined)	-6.062%
Cc1ccc(S(=O)(=O)Nc2ccc(-n3cccc3C(=O)O)c(C)c2)cc1	24.84%
CO[C@H]1C[C@@H]2CN(C(=O)c3ccc(C)s3)C[C@@H]2C1	41.56%
Cc1cc(C)n(CC2CN(CC(=O)NC3CCCCC3)CCO2)n1 (centres undefined)	-10.09%

SMILES	Percent Effect
COc1cccc(C(=O)NS(=O)(=O)c2cc(Cl)sc2Cl)c1OC(F)F	16.97%
CCc1cc(N(C)Cc2ccncn2)n2nc(C)c(C)c2n1	59.71%
COc1cc(CCC(=O)N2CCC(c3cc4nccnc4[nH]3)CC2)on1	16.88%
CCc1nnc(CN(C)C(=O)C2CC(=O)N(C3CC3)C2)o1 (centres undefined)	20.13%
CCN1CCN(S(=O)(=O)c2c[nH]c(C(C)C)n2)c2ccccc21	19.57%
CN(Cc1cc2cc(F)ccc2[nH]1)C(=O)C1CC(=O)N(C2CC2)C1 (centres undefined)	52.25%
Cc1nc(CN2CCCC(NCc3sccc3C)C2)no1 (centres undefined)	-19.65%
COCCNC(=O)c1ccc2ccc(N3CCN(CC4CC4)CC3)n2c1	-16.88%
O=C(NCC(O)c1ccoc1)Nc1c(F)cccc1F (centres undefined)	6.365%
O=C(CN1CC(c2nc(C3CC3)no2)C1)N1CCOCC1.O=C(O)C(=O)O	59.8%
COc1cccc(-c2cc(C(=O)N3N=C(C)CC3(O)C(F)F)[nH]n2)c1 (centres undefined)	21.19%
CS(=O)(=O)N1CC[C@]2(O)CCN(CCCC(=O)c3ccccc3)C[C@@H]2C1	2.425%
Cc1nn(C)c2c(=O)n(CC(=O)NCc3ccc(N(C)C)cc3)ccc12	96.11%
COc1cccc(/C=C/CCN2CCC(C(=O)N3CCCC3)CC2)c1	9.134%
Cc1ncc2c(n1)C1(CCN(C(=O)C3CC3)CC1)OCC2.Cl	55.8%
CCc1cc(NCCN2CCNC2=O)n2nccc2n1	-6.964%
NC(=O)NC(=O)CCN(Cc1ccccc1)CC1CCOCC1	53.84%
Cn1ncc2c1CN(Cc1ccc(F)cc1)CC2COCC1CC1.O=C(O)C(F)(F)F.O=C(O)C(F)(F)F (centres undefined)	-21.09%
O=C(C1CCC1)N1CCCn2nc(CNc3ncccn3)cc2C1	5.205%
COCCNC(=O)c1ccoc1CN1c2ccccc2CC1C (centres undefined)	34.19%
OCCN1CCC(c2csc(Nc3cnccn3)n2)CC1	-21.31%
Cc1ccc(CN(CC(=O)NCC2CCOC2)c2ccc(F)cc2)o1 (centres undefined)	104.7%
Cc1noc(C)c1CC(=O)N[C@@H]1CC[C@@H](Oc2ccccc2)[C@@H]1O	21.6%
Cc1nnc(CN(Cc2ccc3c(c2)OCO3)C2CCCCC2)o1	52.33%
CN(C)[C@@H]1CCN(C(=O)c2cccn2C)[C@H]1Cc1cnn(C)c1.O=C(O)C(F)(F)F	-22.73%
Cc1cc(C(=O)Nc2n[nH]c(C3CC3)n2)c2c(C)nn(C)c2n1	11.85%

SMILES	Percent Effect
Fc1cccc(CN2CCC(c3noc(-c4ccccn4)n3)CC2)c1F	10.24%
COCCc1noc(C2CCN(C(=O)Nc3cccs3)CC2)n1	17.42%
C1CC(CN2C[C@H]3CC[C@@H]2CN(Cc2nnc(C4CC4)o2)C3)C1	14.78%
Cc1noc(Cl)c1CCC(=O)N1CCCCC1Cn1cccn1 (centres undefined)	-3.884%
CCCn1cc(-c2ccnc(NC3CCCc4ccccc43)n2)c(C)n1 (centres undefined)	106.6%
Cc1nc2c(c(C)c1CC(=O)Nc1ccnn1C(C)C)c(=O)[nH]n2C	-6.05%
Cc1[nH]ncc1CCCNC(=O)Nc1ccc(F)cc1	-28.46%
O=C(Nc1ccccc1OC1CCOC1)c1[nH]nc2c1CCCC2 (centres undefined)	80.23%
Cc1nccn1CCCn1cncc1-c1ccc2c(c1)CC(C)N2C.Cl (centres undefined)	20.63%
O=C(c1cc(-n2cnnn2)ccc1Cl)N1CCCCCC1	22.48%
c1ccc2oc(CN3CCCCC3Cn3cncn3)nc2c1 (centres undefined)	10.3%
O=C(NCC1CCOC1)c1csc(-c2ccc(Cl)cc2)n1 (centres undefined)	25.26%
COc1cccc(N2CCC(N3C[C@@H](NC(C)=O)[C@H](C(C)C)C3)CC2)c1	34.03%
CCn1cc(CN2CCCN(C(=O)CCc3ccccc3)CC2)cn1	-0.8409%
Cc1ccccc1CN1CCCN(S(=O)(=O)N(C)C2CCCCC2)CC1	58.2%
COCCN1CCC2(CC1)CN(C(=O)Cc1cccnc1)CCO2.O=C(O)C(F)(F)F.O=C(O)C(F)(F)F	26.19%
Cc1ncsc1-c1cc(C(=O)NCCO)ccn1	0.2276%
COc1ccccc1NCC(=O)NCc1scnc1C	3.418%
CC(C)Nc1ncccc1C(=O)NCc1ncc[nH]1	21.23%
Cc1cc(C)n(CC2CN(CC(=O)NC3(C#N)CCCC3)CCO2)n1 (centres undefined)	-4.222%
COC(=O)C(NC(=O)c1ccco1)c1cc(F)ccc1F (centres undefined)	104.5%
Cc1nc(CN2C(=O)COC3(CCN(CC4CC4)CC3)C2C)cs1.O=C(O)C(F)(F)F (centres undefined)	6.692%
Cn1ccc2cc(C(=O)NC3CCOC(C)(C)C3)ccc21 (centres undefined)	38.28%
CC(C)(C)c1csc(CCNC(=O)C(c2ccccc2)n2cnnn2)n1 (centres undefined)	11.39%
CC(O)c1cccc(Nc2nc(NCCO)c3ccccc3n2)c1 (centres undefined)	-13.85%
Cc1c(CNCc2nn(-c3ccccc3)c3c2CCC3)cc(C#N)n1C	0.6388%

SMILES	Percent Effect
CC(C)COC(=O)N1CC(=O)N(CCCc2ccccc2)CC(O)C1 (centres undefined)	6.947%
CS(=O)(=O)N1CCCC12CCCN(S(=O)(=O)c1ccc(F)cc1)C2 (centres undefined)	-19.89%
Cc1cc(NC(=O)c2ccc(N3CCOCC3)cc2)[nH]n1	29.03%
Cc1cc(C)n(CC2CCCN2C(=O)c2ccc3nnc(C)n3c2)n1 (centres undefined)	12.74%
CN(CCc1nc2ccccc2c(=O)[nH]1)CCC(F)(F)F	95.2%
CC1c2cccn2CCN1C(=O)CCCc1nc(-c2ccco2)no1 (centres undefined)	8.285%
Cc1cn2c(n1)CCC(NC(=O)CNS(C)(=O)=O)C2 (centres undefined)	-12.28%
CCC(C)(C)n1nnnc1C(c1cccs1)N1CCCCC1 (centres undefined)	33.43%
CN(C)CCNC(=O)c1ccn(-c2ccc3ccccn23)n1.O=C(O)C(F)(F)F	12.93%
Cc1cc(N2CCC(Cc3ccccc3)CC2)ncn1	22.55%
COCCNC(=O)CN1CCCC1c1c(C)nn(C)c1Cl (centres undefined)	-22.86%
Cc1cc2ccccc2n1CCC(=O)N1CCCC1Cn1cccn1 (centres undefined)	91.97%
Cc1cccc(CN2CCN(C(=O)c3cc(C4CC4)[nH]n3)CC2)c1	63.11%
c1cc2n(n1)CC(CNCc1ccc(OC3CCCC3)nc1)CN2 (centres undefined)	-62.66%
CC(C)n1cnnc1Cn1ccc2ncccc2c1=O	-16.96%
O=C(NCCn1ccnc1)c1cccc(Br)c1	9.854%
O=C(CCc1ccco1)Nc1cc(C(F)(F)F)c[nH]c1=O	7.769%
COC(=O)c1sccc1S(=O)(=O)N1CCC(Oc2cccnn2)CC1	10.5%
Cl.O=C(c1ccnc(C2CCNCC2)c1)N1CCCC1	-26.15%
Fc1ccccc1CN1CCC[C@H](Cn2nnc(-c3cccs3)n2)C1	35.5%
CC(C)n1ccc2c(NC(=O)c3n[nH]c4c3CCC4)cccc21	48.39%
CN1C(=O)C2(CC(=O)Nc3c2cnn3C(C)(C)C)c2ccccc21 (centres undefined)	16.17%
Fc1ccc(C2CCCN2Cc2nnnn2C2CC2)cc1 (centres undefined)	-22.59%
N#Cc1ccc(N2CCC(OCCc3ccccc3)CC2)nc1	51.1%
CC(C)c1cc(NC(=O)CN2CCC(N3CCNC3=O)CC2)on1	6.075%
Cc1ccc(C2CSCCN2C(=O)c2cc(C(N)=O)cs2)o1 (centres undefined)	23.87%
